For 13 molecules, Potency and max response results are on record in PubChem BioAssay (Tox21).

Records with an inconclusive call do not appear. The source holds several records for some structures; these can differ, active in one and inactive in another. Active and inactive are the calls of the source. Calls come from the whole dose curve; as a rule, active = well fitted curve in the direction sought with a large enough effect in the repeat runs; inconclusive = weak or mixed curves; inactive = no such curve, though single readings can be large; an effect the other way counts as inactive or inconclusive.

Assay [1] can be described thus: qHTS RealTime-Glo MT Cell Viability Assay in HepG2 cells - 40 hour (AID 1224870). Note: nearly all actives have a fitted effect of over 50% in size. A digest of the protocol:
(§1)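 HepG2 cells mixed with RealTime-Glo MT reagents (NanoLuc plus cell-permeant prosubstrate) were seeded at 600 cells/well, incubated 5 h at 37 C/5% CO2, then pinned with compounds in DMSO; nonlytic luminescence tracked viability during 40 h treatment.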
Background: Quantitative high-throughput screening tests each substance at several concentrations.

Assay [2] in a line: A CellTox Green Cytotoxicity Assay to monitor cytotoxicity in HEK293 cells - 40 hour (AID 1224871). Note: nearly all actives have a fitted effect of over 45% in size. Note: potency is the fitted concentration of half-maximal effect. The gist of the method: (§2)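 Nonlytic real-time cytotoxicity: HEK293 + CellTox Green reagent plated, 5 h preincubation, pintool compound addition (23 nL in DMSO), 37 C for 40 h, fluorescence measured at successive time points.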
Assay [3] can be described thus: qHTS RealTime-Glo MT Cell Viability Assay in HEK293 cells - 16 hour (AID 1224872). Note: nearly all actives have a fitted effect of over 50% in size. Note: potency is the fitted concentration of half-maximal effect. A digest of the protocol:
(§3)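 Viability tracked continuously by luminescence as live cells reduce a prosubstrate for NanoLuc; HEK293 cells preincubated 5 h, compound-treated at 37 C, and read at 0, 8, 16, 24, 32 and 40 h.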

The nature of assay [4]: qHTS RealTime-Glo MT Cell Viability Assay in HepG2 cells - 8 hour (AID 1224873). Note: nearly all actives have a fitted effect of over 55% in size. The gist of the method: as §1
Assay [5] can be described thus: qHTS RealTime-Glo MT Cell Viability Assay in HEK293 cells - 40 hour (AID 1224874). Note: nearly all actives have a fitted effect of over 50% in size. Note: potency is the fitted concentration of half-maximal effect. To be noted: RealTime-Glo luminescence; max response: stronger effect = lower value. A digest of the protocol:
(§4)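 Cells were seeded together with NanoLuc luciferase and a prosubstrate that viable cells reduce to a luciferase substrate. After a 5 h incubation at 37 C/5% CO2, compounds were added and luminescence was measured repeatedly during 40 h of treatment.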

Assay [6] in a line: A CellTox Green Cytotoxicity Assay to monitor cytotoxicity in HEK293 cells - 24 hour (AID 1224875). Note: series mostly up to about 77 µM; nearly all actives have a fitted effect of over 45% in size. A digest of the protocol:
as §2

The nature of assay [7]: A CellTox Green Cytotoxicity Assay to monitor cytotoxicity in HepG2 cells - 16 hour (AID 1224876). Note: nearly all actives have a fitted effect of over 45% in size. A digest of the protocol:
(§5)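 Read-out is fluorescence of a cyanine dye excluded from live cells that stains DNA of dead HepG2 cells, with signal proportional to cytotoxicity. Plates were read at 0, 8, 16, 24, 32 and 40 h after compound addition.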

A short description of assay [8]: qHTS RealTime-Glo MT Cell Viability Assay in HepG2 cells - 32 hour (AID 1224877). Note: nearly all actives have a fitted effect of over 55% in size. The gist of the method: (§6)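 Viability was tracked continuously by NanoLuc luminescence from prosubstrate reduced by living HepG2 cells, at successive time points over 40 h of compound exposure. Cells with reagent were preincubated 5 h at 37 °C before compound addition.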
Assay [9] is described as follows: A CellTox Green Cytotoxicity Assay to monitor cytotoxicity in HepG2 cells - 24 hour (AID 1224878). Note: nearly all actives have a fitted effect of over 45% in size. The gist of the method: as §5
A short description of assay [10]: A CellTox Green Cytotoxicity Assay to monitor cytotoxicity in HepG2 cells - 40 hour (AID 1224879). Note: nearly all actives have a fitted effect of over 40% in size. A digest of the protocol: as §5
Assay [11] can be described thus: qHTS RealTime-Glo MT Cell Viability Assay in HEK293 cells - 0 hour (AID 1224880). The gist of the method:
as §4

Assay [12] in a line: A CellTox Green Cytotoxicity Assay to monitor cytotoxicity in HEK293 cells - 32 hour (AID 1224881). Note: nearly all actives have a fitted effect of over 40% in size. Note: potency is the fitted concentration of half-maximal effect. A digest of the protocol: as §2
A short description of assay [13]: A CellTox Green Cytotoxicity Assay to monitor cytotoxicity in HepG2 cells - 0 hour (AID 1224882). Note: nearly all actives have a fitted effect of over 35% in size. The gist of the method:
as §5

Assay [14] in a line: A CellTox Green Cytotoxicity Assay to monitor cytotoxicity in HepG2 cells - 32 hour (AID 1224883). Note: nearly all actives have a fitted effect of over 50% in size. The gist of the method: as §5
A short description of assay [15]: A CellTox Green Cytotoxicity Assay to monitor cytotoxicity in HEK293 cells - 8 hour (AID 1224884). Note: nearly all actives have a fitted effect of over 35% in size. A digest of the protocol:
as §2

Assay [16] is described as follows: qHTS RealTime-Glo MT Cell Viability Assay in HepG2 cells - 16 hour (AID 1224885). Note: nearly all actives have a fitted effect of over 50% in size. A digest of the protocol: as §6
Assay [17] is described as follows: qHTS RealTime-Glo MT Cell Viability Assay in HEK293 cells - 24 hour (AID 1224886). Note: nearly all actives have a fitted effect of over 50% in size. Note: potency is the fitted concentration of half-maximal effect. A digest of the protocol:
as §3

Assay [18] in a line: qHTS RealTime-Glo MT Cell Viability Assay in HEK293 cells - 8 hour (AID 1224887). Note: nearly all actives have a fitted effect of over 50% in size. Note: potency is the fitted concentration of half-maximal effect. A digest of the protocol: as §4
Assay [19] in a line: A CellTox Green Cytotoxicity Assay to monitor cytotoxicity in HEK293 cells - 16 hour (AID 1224888). Note: nearly all actives have a fitted effect of over 35% in size. The gist of the method:
as §2

Assay [20] is described as follows: qHTS RealTime-Glo MT Cell Viability Assay in HepG2 cells - 0 hour (AID 1224889). Note: nearly all actives have a fitted effect of over 50% in size. A digest of the protocol:
as §6
% is set by controls: 0 for no effect and ±100 for the full control effect.

Take `O=S(=O)(Cl)c1ccccc1`: the Potency entry in assay [1], in assay [2], in assay [3], in assay [4], in assay [6] and in [7] was “inactive” each time. The Potency result in assay [8], in assay [9], in assay [10], in assay [11], in assay [12] and in assay [13] was “inactive” in each case. In addition, the Potency entry in [14], in assay [15], in [16], in assay [17], in assay [18] and in assay [19] was “inactive” throughout. Also, the Potency entry in [20] is “inactive”. For the same molecule, the max response in assay [5] is 11.8% (inactive).

Regarding `CC/C(=N\OC/C=C/Cl)C1=C(O)CC(C2CCOCC2)CC1=O` (stereo not given), the Potency result in assay [1], in assay [2], in [3], in [4], in assay [6] and in assay [7] was “inactive” throughout. The Potency entry in [8], in assay [9], in assay [10], in [11], in [12] and in assay [13] was “inactive” throughout. Further, the Potency entry in [14], in [15], in assay [16], in [17], in assay [18] and in assay [19] was “inactive” each time. For the same molecule, the Potency entry in assay [20] was “inactive”. Moreover, the max response in assay [5] is 0.456% (inactive).

Consider `O=C(CBr)c1ccccc1`, for which the Potency entry in assay [1], in assay [2], in assay [3], in assay [4], in [6] and in assay [7] was “inactive” in each case. The Potency entry in assay [8], in [9], in assay [10], in [11], in assay [12] and in assay [13] was “inactive” in each case. Besides, the Potency result in assay [14], in assay [15], in [16], in assay [17], in assay [18] and in assay [19] was “inactive” throughout. In addition, the max response in [5] was 3.94% (inactive).

As for `CC(=O)C(C)(C)C`, the Potency result in assay [1], in [2], in assay [3], in [4], in assay [6] and in assay [7] was “inactive” in each case. Also, the Potency result in assay [8], in [9], in assay [10], in assay [11], in [12] and in assay [13] was “inactive” throughout. Moreover, the Potency result in assay [14], in [15], in assay [16], in assay [17], in assay [18] and in assay [19] was “inactive” in each case. For the same molecule, in assay [20], the Potency entry is “inactive”. In addition, the max response in [5] is 8.72% (inactive).

Consider `C=CC(=O)OCC(C)O` (stereo not given), for which the Potency result in [1], in assay [2], in assay [3], in assay [4], in assay [6] and in [7] was “inactive” each time. The Potency result in [8], in assay [9], in assay [10], in assay [11], in [12] and in assay [13] was “inactive” in each case. For the same molecule, the Potency entry in [14], in [15], in [16], in assay [17], in [18] and in [19] was “inactive” each time. Besides, the max response in [5] was 21.2% (inactive).

Regarding `Cc1ccc2ccccc2c1`, the Potency entry in assay [1], in assay [2], in assay [3], in [4], in assay [6] and in assay [7] was “inactive” each time. Moreover, the Potency result in assay [8], in assay [9], in assay [10], in assay [11], in assay [12] and in assay [13] was “inactive” each time. Moreover, the Potency result in assay [14], in assay [15], in [16], in assay [17], in assay [18] and in assay [19] was “inactive” throughout. In addition, in [20], the Potency entry was “inactive”. Besides, the max response in [5] is 0.388% (inactive).

Turning to `O=C1C(Cl)C(CCl)CN1c1cccc(C(F)(F)F)c1` (stereo not given), the Potency result in assay [1], in [2], in assay [4], in assay [6], in [7] and in assay [8] was “inactive” throughout. Also, the Potency result in assay [9], in assay [10], in assay [11], in assay [12], in [13] and in [14] was “inactive” throughout. The Potency entry in [15], in [16], in assay [19] and in [20] was “inactive” each time. In addition, the Potency in assay [3], in assay [5], in assay [17] and in assay [18] was 24.5 µM (active) each time.

For `C#CCOC(C(=O)OCCN(C)C)(c1ccccc1)c1ccccc1`, the Potency entry in assay [1], in assay [2], in assay [3], in assay [4], in [6] and in assay [7] was “inactive” in each case. The Potency result in assay [8], in assay [9], in [10], in assay [11], in [12] and in assay [13] was “inactive” in each case. Further, the Potency entry in [14], in [15], in assay [16], in assay [17], in assay [18] and in [19] was “inactive” in each case. Also, the Potency entry in assay [20] is “inactive”. Further, the max response in [5] was -21.3% (inactive).

With `COC(=O)C(Br)CBr` (stereo not given), the Potency entry in assay [1], in assay [2], in assay [3], in assay [4], in [6] and in assay [7] was “inactive” each time. Moreover, the Potency entry in assay [8], in assay [9], in assay [10], in assay [11], in assay [12] and in assay [13] was “inactive” throughout. The Potency entry in assay [14], in assay [15], in [16], in assay [17], in assay [18] and in assay [19] was “inactive” each time. In addition, the Potency entry in assay [20] is “inactive”. Moreover, in assay [5], the max response is -3.92% (inactive).

Turning to `CCOP(=S)(OCC)Oc1nc(Cl)c(Cl)cc1Cl`, the Potency result in [1], in assay [4], in assay [7], in assay [8], in assay [9] and in assay [10] was “inactive” each time. Further, the Potency result in assay [11], in assay [13], in [16] and in assay [20] was “inactive” each time. For the same molecule, the Potency in [2] is 34.8 µM (active) and inactive; in assay [3], 21.9 µM (active) and inactive; in assay [5], 24.6 µM (active); in [12], 39 µM (active) and inactive; in assay [17], 21.9 µM (active) and inactive; in assay [18] it was 19.5 µM (active) and inactive. For the same molecule, the max response in assay [5] was -11.7% (inactive).

Take `Cn1sc(Cl)cc1=O`: the Potency result in [1], in assay [2], in [3], in [4], in assay [6] and in [7] was “inactive” in each case. The Potency entry in [8], in assay [9], in [10], in [11], in assay [12] and in assay [13] was “inactive” in each case. Moreover, the Potency entry in assay [14], in [15], in [16], in assay [17], in assay [18] and in [19] was “inactive” in each case. Further, in assay [20], the Potency result is “inactive”. The max response in assay [5] was -14% (inactive).

On to `CC1C(=O)C[C@]2(C(C)C)C[C@H]12` (stereo not given in full), for which the Potency entry in assay [1], in [2], in assay [3], in [4], in [6] and in assay [7] was “inactive” each time. In addition, the Potency entry in assay [8], in assay [9], in assay [10], in assay [11], in assay [12] and in [13] was “inactive” in each case. Moreover, the Potency entry in assay [14], in assay [15], in [16], in [17], in assay [18] and in assay [19] was “inactive” in each case. Moreover, the Potency entry in assay [20] was “inactive”. Further, in [5], the max response was 9.37% (inactive).

With `CCOC(=O)COc1cc(-c2nn(C)c(OC(F)F)c2Cl)c(F)cc1Cl`, the Potency result in assay [1], in assay [2], in assay [3], in [4], in assay [6] and in [7] was “inactive” in each case. The Potency entry in assay [8], in [9], in [10], in assay [11], in [12] and in assay [13] was “inactive” in each case. Further, the Potency result in assay [14], in [15], in assay [16], in assay [17], in [18] and in assay [19] was “inactive” each time. Further, the Potency result in assay [20] was “inactive”. Moreover, in [5], the max response was -5.9% (inactive).
